HCMV inh: qHTS Assay for inhibitors of the human cytomegalovirus (HCMV) | HFF cells, HCMV-luciferase reporter, 72 h; stronger effect = lower value | activity change, negative = inhibition, % at 57.5 µM | 4.5% of 410,000 active | AID 1259415, 2018; in the data active means activity change below about -60%; inconclusive means no clear call, values can overlap the other calls; inactive means above about -39%
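Screen run at 2 compound doses on HFFs infected with reporter HCMV, MOI 1 PFU/cell. Luciferase activity from cell lysates at 72 h post infection gave inhibition relative to buffer-only and Salinomycin wells.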
LASV entry inh: qHTS for Inhibitors of binding or entry into cells for Lassa Virus; 1.2% of 300,000 active; Potency, µM (top dose mostly 37.9 µM), most hits filed as inhibitors; Lassa virus pseudotype entry inhibition, cell reporter; calls by dose curve; tested in HEK293 cells; further: nearly all actives have a fitted effect of over 50% in size
FMDV antiviral: High Throughput Screening for Foot and Mouth Disease Virus Antivirals; FMDV antiviral cell-based qHTS; Potency, µM (series often up to 57.9 µM), most hits filed as inhibitors; 1.2% of 410,000 active; AID 1159524, 2015; calls by dose curve; tested in HEK293T cells; further: read-out not given here; nearly all actives have a fitted effect of over 45% in size
VACV mCherry inh: qHTS for Stage-Specific Inhibitors of Vaccinia Orthopoxvirus: mCherry Reporter Primary qHTS | Potency, µM (top dose mostly 36.5 µM), usual class: inhibitors | 0.63% of 310,000 active | Vaccinia virus mCherry reporter infection, fluorescence; calls by dose curve; tested in A549 cells; further: nearly all actives have a fitted effect of over 35% in size
MARV entry inh: qHTS for inhibitors of binding or entry into cells for Marburg Virus. Potency, µM (top dose mostly 37.8 µM), hits mostly inhibitors. AID 540276, 2011. Marburg virus pseudotyped entry inhibition, cell reporter. 1.8% of 300,000 active; calls by dose curve; tested in HEK293 cells
VACV Venus inh: qHTS for Stage-Specific Inhibitors of Vaccinia Orthopoxvirus: Venus Reporter Primary qHTS | 0.46% of 330,000 active | Vaccinia virus Venus reporter expression, fluorescence | Potency, µM (titrated, usually from 36.5 µM), most hits filed as inhibitors; calls by dose curve; tested in A549 cells; further: nearly all actives have a fitted effect of over 30% in size
Numbers stand for hits; 0 = inactive; ? = inconclusive; - = not tested or not shown; ! = not confirmed by another sample; [ ] = dose if it differs, or a comment. Sampled rows, rich in hits. Any-hit rate of the full collection: about 6.5%.

SMILES	HCMV inh	LASV entry inh	FMDV antiviral	VACV mCherry inh	MARV entry inh	VACV Venus inh
c1ccc(CNc2c3c(nc4ncnn24)CCC3)cc1	0	0	0	0	0	0
COc1ccc(NS(=O)(=O)c2ccc3c(c2)OCCO3)cc1OC	-75	0	0	0	?	0
CCOc1ccc2[nH]c3c(NCCCOC)ncnc3c2c1	0	-	0	-	-	-
Cn1cc(C(=O)C(F)(F)F)c2ccccc21	0	0	0	-	0	0
CN1/C(=N\O)c2cccc3cccc1c23	-60	0	0	-	0	0
C(=N\Nc1nc(-c2ccccc2)cs1)/c1cccnc1	0	?	0	-	?	-
COc1ccc2cc(C(=O)CS(=O)(=O)c3ccc(Cl)cc3)c(=O)oc2c1	0	-	-	-	-	-
CC(=O)NC(Cc1ccc(I)cc1)C(=O)NCC(N)C(=O)c1ccccc1 (stereo unspecified)	-	-	-	0	-	0
CCn1c(C(=O)NCc2cc(Br)ccc2OC)cc2oc3ccccc3c21	?	-	0	0	2.8µM	0
c1ccc(-c2nc(SCC3CCCCO3)n[nH]2)cc1 (stereo unspecified)	-	-	-	0	-	0
O=C(N/N=C(\c1ccccc1)c1cccnc1)c1cccc(F)c1	-112.0	?	?	3.16µM	?	?
COC1C(OC(=O)c2ccc(C)[nH]2)C(O)C(Oc2ccc3c(O)c(NC(=O)c4ccc(O)c(CC=C(C)C)c4)c(=O)oc3c2Cl)OC1(C)C (stereo unspecified)	0	-	40µM	0	-	0
Cc1ccc(S(=O)(=O)CCSc2n[nH]c(=O)n2-c2ccccc2)cc1	?	0	0	2µM	0	2µM
COc1ccccc1C(=O)NCCC(=O)N1CCN(S(=O)(=O)c2ccc(Cl)cc2)CC1	0	-	0	-	-	-
Cc1ccc(Cl)cc1Nc1nc(-c2sc(NC(=O)C(C)(C)C)nc2C)cs1	-72.9	-	0	?	-	0
CCCc1cc(=O)[nH]c(Nc2cc(Cl)cc(Cl)c2)n1	-106	?	?	?	?	?
COCCn1c(SCC(=O)NC2CCCC2)nc2ccccc2c1=O	-100	0	0	0	0	0
Nc1ncnc2c1c(I)cn2C1OC(CO)C(O)C1O (stereo unspecified)	-	-	0	16µM!	-	?
Cc1ccc(NC(=O)Cn2c(=O)n(CCC(=O)NCc3ccccc3Cl)c(=O)c3ccccc32)cc1	-86.1	0	0	0	0	0
COc1ccc(-c2cn3cccnc3n2)cc1NC(=O)COc1ccccc1	0	0	0	?	-	0
COCc1nnc(NC(=O)c2ccc(S(=O)(=O)N3CCCc4ccccc43)cc2)o1	-78	?	0	?	?	?
O=C(c1ccccc1-c1ccccc1)N1CCN(c2ccccn2)CC1	0	?	0	0	?	0
O=C(Nc1ccc(F)cc1)Nc1csc2ccccc12	-75	?	0	?	?	?
Cc1cc(Cl)ccc1NC(=O)CN1CCC(C(O)(c2ccccc2)c2ccccc2)CC1	-67	?	0	0	?	0
COc1ccc2c(c1)CCc1c(C(=O)Nc3cc(C)n(Cc4ccc(Cl)cc4)n3)noc1-2	-64	-	0	-	0	-
SMILES	HCMV inh	LASV entry inh	FMDV antiviral	VACV mCherry inh	MARV entry inh	VACV Venus inh
CCCCn1cc(S(=O)(=O)c2ccc(C)c(C)c2)c(=O)c2cc(F)c(N(CC)CC)cc21	0	?	0	0	-	0
FC(F)(F)c1ccccc1-c1nc(NCc2cccnc2)c2ccccc2n1	-	-	0	-	-	-
Cc1ccccc1NC(=S)Nc1cccc2cnccc12	-65.3	0	?	0	0	0
O=C(NCCN1Cc2ccccc2OC(c2ccsc2)C1)c1cncs1 (stereo unspecified)	-	-	0	0	-	0
CCc1ccc(CNC(=O)c2cnc3sc(N(CC)CC)nn3c2=O)cc1	?	?	0	0	-	0
Cc1cc(C)nc(S[C@H]2C[C@@H](C(=O)N3CCN(c4ccccc4F)CC3)N(Cc3ccccc3F)C2)n1	-	-	0	0	-	0
CC(Cc1cccc(C(F)(F)F)c1)NCCCc1ccccc1 (stereo unspecified)	-	-	20µM	?	-	?
Cc1cccc([N+](=O)[O-])c1NC(=O)CN(Cc1ccccc1)Cc1ccccc1	-61	?	?	0	?	0
CC(C)OCC(O)CN1CCN(CCN2C(=O)c3cccc4cccc(c34)C2=O)CC1 (stereo unspecified)	0	-	0	-	-	-
O/N=C(\c1ccccn1)C1CC1c1ccccc1 (stereo unspecified)	-79.4	?	0	?	0	0
CCOc1cc(C2c3c(-c4cc(C)ccc4O)n[nH]c3C(=O)N2CCCOC(C)C)ccc1O (stereo unspecified)	-68	?	0	0[7.34 µM]	?	0[7.34 µM]
Cc1nn(C)c(C(=O)Nc2ccn(C34CC5CC(CC(C5)C3)C4)n2)c1[N+](=O)[O-]	-61.9	?	?	0	?	?
O=C(Nc1cccnc1)c1cccc(S(=O)(=O)N2CCc3ccccc32)c1	0	0	?	0	0	0
C[C@@H](Nc1nc(Cl)nc2nc[nH]c12)c1ccccc1	-	-	-	0	-	?
COc1ccc(NS(=O)(=O)c2ccc3ccccc3c2)c2ncccc12	-92.1	?	0	?	?	0
CC(C)=CCN1C(=O)[C@]2(O[C@H](COc3ccccc3)CC3=C2CCC3)c2ccccc21	-	-	-	-	0	-
Cc1ccc(-c2ccc(C(=O)NCc3ccccc3)o2)c2ccccc12	0	6.5µM	0	0	0	0
CCN(CC)S(=O)(=O)c1ccc2[nH]cc(C(=O)NCCCN3CCCCC3C)c(=O)c2c1 (stereo unspecified)	-73	0	-	0	0	0
Cc1ccc(Cn2ccc(NC(=O)c3nn(C)cc3[N+](=O)[O-])n2)cc1	-77	0	0	?	?	0
Cc1ccc(NC2(c3nnnn3-c3c(C)cccc3C)CCCCC2)cc1	-74	?	0	0	?	0
O=C(Nc1cccc(S(=O)(=O)C(F)F)c1)c1ccc(S(=O)(=O)N2CCOCC2)cc1	0	0	?	0	?	0
Cc1nnc(SCC(=O)N2c3ccccc3C(C)(c3ccccc3)CC2(C)C)s1 (stereo unspecified)	-62	?	40µM	?	?	?
COc1cccc(-c2nnc(-c3ccco3)o2)c1	0	?	0	0	?	0
C[C@]1(C(=O)CSc2nc3ccccc3[nH]2)CCC(=O)O1	-	-	-	-	0	-
O=C(NC(=S)NNC(=O)c1ccccc1O)c1ccc([N+](=O)[O-])cc1	-70	-	0	0	-	0
SMILES	HCMV inh	LASV entry inh	FMDV antiviral	VACV mCherry inh	MARV entry inh	VACV Venus inh
COc1cc2c(NC3CCN(C)CC3)nc(N3CCCN(C)CC3)nc2cc1OCCCCCN(C)C	-	-	-	?	-	13µM
O=C(C1CCCCC1)N1C[C@H](O)[C@H](n2cc(C3CC3)nn2)C[C@@H]1c1ccc(Cl)cc1	-	0	-	-	-	-
Cc1onc(-c2ccccc2)c1CNS(=O)(=O)c1ccc(F)cc1F	0	-	0	-	-	-
COc1ccc(Nc2ncnc3onc(-c4ccc(Cl)cc4)c23)cc1Cl	0	12.6µM	?	0	7.08µM	0
CC1C=CC(C(C2C(=O)CC(C)(C)CC2=O)C2C(=O)CC(C)(C)CC2=O)S1 (stereo unspecified)	-	-	-	-	0	-
CCc1ccc(NC(=O)CSc2nc3ccccc3c(=O)n2CCC(=O)NC2CCCCC2)cc1	0	0	0	0	-	0
